Consider nine compounds from PubChem BioAssay (NCI).

About 83,000 compounds went through this panel and 20% of them were active in at least one assay; those are over-represented in the sample as a whole.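 Each cell line was grown in a 96-well plate and treated with one concentration of compound for 48 hours. Values below 10 were considered active.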 A number with no mark means an inactive call. Activity calls are given as the source filed them.

Test in all cases: NCI-60 one-dose screen, 48 h (100 = growth as untreated, 0 = no growth, -100 = all killed)
Common to all, as to details: 10 µM unless noted

For assay [1], the system named is RPMI-8226 leukemia.
Assay [2] deals with OVCAR-8 ovarian.
In assay [3] the test system is OVCAR-5 ovarian.
Assay [4] relates to OVCAR-4 ovarian.
Assay [5] has as its system SK-OV-3 ovarian.
Assay [6] concerns IGROV1 ovarian.
For assay [7], the system named is OVCAR-3 ovarian.
In assay [8] the test system is HS 578T breast.
The subject of assay [9] is NCI/ADR-RES ovarian.
The test system of assay [10] is T-47D breast.
For assay [11], the system named is MDA-MB-435 melanoma.
Assay [12] relates to SW-620 colon.
In assay [13] the test system is MCF7 breast.
The subject of assay [14] is HCT-116 colon.
In assay [15] the test system is HCC-2998 colon.
For assay [16], the system named is KM12 colon.
For assay [17], the system named is MDA-MB-468 breast.

Take `COc1ccc(C(=O)/C=C/c2ccccc2Br)cc1S(N)(=O)=O`: the growth in [1] was -9.4% (active); in assay [2], -64.5% (active); in assay [3], -6.5% (active); in [4] it was 35.2%; in [5] it was 69.8%; in [6], 38.5%. For the same compound, the growth is -56.5% (active) in assay [7]; 47% in assay [8]; 16.1% in assay [9]; -5.31% (active) in assay [10]; 23.4% in assay [11]; -45.7% (active) in assay [12]. Besides, the growth was -70.5% (active) in [13]; -97% (active) in assay [14]; -65.6% (active) in assay [15]; -71% (active) in [16]; -60.3% (active) in assay [17].
Regarding `NS(=O)(=O)c1ccc(-n2cc(-c3cccc(NC(=O)c4cc(Cl)cc(Cl)c4)c3)nn2)cc1`, the growth is 92.6% in [1]; 26.8% in assay [2]; 73.6% in [4]; 90.2% in assay [5]; 101% in assay [6]; 48.2% in assay [7]. Besides, the growth in assay [8] was 89.2%; in assay [9], 92.7%; in assay [10], 48%; in [11], 50.4%; in assay [12] it was 54.7%; in [13], 37.1%. The growth is 45.4% in assay [14], 51% in assay [15], 2.24% (active) in assay [16] and 72.8% in assay [17].
For the compound `COc1ccc(C(=O)/C=C/c2ccc(Cl)c(Cl)c2)cc1S(N)(=O)=O`, the growth is -6.75% (active) in assay [1]; -45.3% (active) in assay [2]; 10.7% in assay [3]; 34.6% in assay [4]; 52.5% in assay [5]; 11.1% in assay [6]. Also, the growth was -23.5% (active) in assay [7]; 86.9% in [8]; 14.8% in assay [9]; -54.7% (active) in assay [10]; 2.27% (active) in [11]; -48.8% (active) in assay [12]. The growth was -48.7% (active) in assay [13]; -96.2% (active) in assay [14]; -74.1% (active) in [15]; -46.7% (active) in assay [16]; -19.4% (active) in assay [17].
As for `NS(=O)(=O)c1ccc(-n2cc(-c3cccc(NC(=O)c4cc(N5CCOCC5)cc(C(F)(F)F)c4)c3)nn2)cc1`, the growth in [1] was 98.8%; in assay [2], 5.31% (active); in [3] it was 108%; in assay [4] it was 48.3%; in [5] it was 31.2%; in assay [6], 72.9%. For the same compound, the growth in assay [7] is 69%; in [8], 47.9%; in assay [9], 98.5%; in assay [10], 47%; in assay [11], 85.9%; in [12], 105%. In addition, the growth is 72.9% in assay [13]; 87.2% in assay [14]; 88.1% in [15]; 79% in [16]; 69.4% in [17].
In the case of `COc1cc(OC)cc(-c2cc3ccc(N(C)C)cc3c(=O)[nH]2)c1`, the growth in assay [1] is 29.2%; in assay [2], 5.26% (active); in assay [3], 45.5%; in assay [4], 72.6%; in assay [5], 40.2%; in assay [6] it was 29.3%. In addition, the growth in assay [7] is 4% (active); in assay [8] it was 47.3%; in assay [9] it was 0.753% (active); in assay [10], 82%; in assay [11] it was 5.03% (active); in assay [12], 33.8%. The growth in assay [13] is 22.5%; in [14] it was 8.72% (active); in assay [15], 40.7%; in assay [16], 16.7%; in assay [17], 40.2%.
With `CN1CCN(Cc2ccc(C(=O)Nc3cccc(C#Cc4cccc5[nH]nc(N)c45)c3)cc2C(F)(F)F)CC1`, the growth in assay [1] was -45.1% (active); in [2], -98.1% (active); in assay [3] it was -94.8% (active); in assay [4], -60.9% (active); in assay [5], -89.1% (active); in assay [6] it was -70.8% (active). Moreover, the growth in assay [7] is -46.6% (active); in assay [8], -17.5% (active); in assay [9], -61% (active); in assay [10], -70.4% (active); in [11] it was -70.2% (active); in assay [12], -38.3% (active). In addition, the growth is -84% (active) in assay [13]; -90.4% (active) in [14]; -93.6% (active) in [15]; -68.8% (active) in [16]; -89.9% (active) in assay [17].
Turning to `CN1CCN(c2ccc(C(=O)/C=C/c3ccc(Br)cc3)cc2)CC1`, the growth in [1] is -0.714% (active); in assay [2] it was 2.63% (active); in assay [3] it was 39.5%; in assay [4] it was 61%; in [5] it was 15.8%; in assay [6] it was 39.4%. Further, the growth in assay [7] was 17.7%; in assay [8], 89.6%; in assay [9], 45.1%; in assay [10] it was 15.2%; in [11], 22.5%; in assay [12], 19.4%. Further, the growth in [13] was 6.72% (active); in [14], 7.41% (active); in [15], 14.7%; in assay [16], 10.6%; in assay [17], -1.53% (active).
With `COc1ccccc1/C=C/C(=O)c1ccc(OC)c(S(N)(=O)=O)c1`, the growth in assay [1] was 4.34% (active); in assay [2], -9.18% (active); in assay [3], 12.4%; in [4] it was 42.9%; in assay [5], 47.5%; in assay [6], 38.9%. In addition, the growth in [7] was 7.84% (active); in assay [8], 60.4%; in assay [9], 22.9%; in [10], 17%; in [11] it was 27.2%; in [12], 20.5%. Also, the growth in [13] is 8.25% (active); in assay [14], 5% (active); in assay [15] it was 29.5%; in assay [16], 6.73% (active); in assay [17], 20.7%.
On to `O=C(NNc1nc2cc(F)ccc2n2c(CN3CCCCC3)ccc12)c1cnccn1`, for which the growth in [1] is -2.84% (active); in assay [2], -84% (active); in assay [3], -69.5% (active); in [4] it was -45.5% (active); in assay [5], -63.7% (active); in assay [6] it was -3.63% (active). Moreover, the growth in [7] is -45.9% (active); in assay [8] it was 23.7%; in assay [9], -31.5% (active); in [10] it was -61.5% (active); in [11] it was -46.3% (active); in assay [12] it was 2.86% (active). For the same compound, the growth was -55.9% (active) in assay [13]; -86.9% (active) in assay [14]; -65.2% (active) in assay [15]; -29.8% (active) in assay [16]; -62.8% (active) in assay [17].
